From the supplement of paper PMC8728848
Shown is part of a subset that was picked to be rich in the strongest signals.

Columns and labels:
Assay in all cases: glycan array binding signal (z-score within array); higher = stronger binding
Conditions in all cases: glycan notation: IUPAC condensed, linker removed
[1] = molecular target: Fuc(a1-2)Gal(b1-3)GlcNAc(b1-3)Gal(b1-4)Glc
How it was run: (§1)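 Glycan array binding is given as a within-array Z-score, which can be read as non-binding when negative. The arrays, 3228 of them, came from the Consortium for Functional Glycomics database and were retained only where the protein sequence was available. Z-scores were averaged across arrays of the same protein sequence at different concentrations or buffers and across linkers.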

[2] = molecular target: Fuc(a1-2)Gal(b1-3)GlcNAc(b1-3)[Gal(b1-4)GlcNAc(b1-6)]Gal(b1-4)Glc
How it was run: as §1

[3] = molecular target: Fuc(a1-2)Gal(b1-3)[Fuc(a1-4)]GlcNAc(b1-2)Man(a1-3)[Fuc(a1-2)Gal(b1-3)[Fuc(a1-4)]GlcNAc(b1-2)Man(a1-3)]Man(b1-4)GlcNAc(b1-4)GlcNAc
How it was run: as §1

[4] = molecular target: Fuc(a1-2)Gal(b1-4)GlcNAc(b1-3)Gal(b1-4)GlcNAc
How it was run: as §1

[5] = molecular target: Fuc(a1-2)Gal(b1-4)[Fuc(a1-3)]GlcNAc(b1-3)GalNAc
How it was run: as §1

[6] = molecular target: Fuc(a1-2)Gal6S(b1-4)Glc
How it was run: as §1

[7] = molecular target: Fuc(a1-2)Gal6S(b1-4)Glc6S
How it was run: as §1

[8] = molecular target: Fuc(a1-2)[Gal(a1-3)]Gal(b1-3)GlcNAc
How it was run: as §1

[9] = molecular target: Fuc(a1-2)[GalNAc(a1-3)]Gal(b1-4)[Fuc(a1-3)]GlcNAc(b1-3)GalNAc
How it was run: as §1

[10] = molecular target: Fuc(a1-3)[GalNAc(b1-4)]GlcNAc
How it was run: as §1

[11] = molecular target: Gal(b1-3)Gal(b1-4)GlcNAc
How it was run: as §1

[12] = molecular target: Gal(b1-3)Gal(b1-4)GlcNAc(b1-2)Man(a1-3)[Gal(b1-3)Gal(b1-4)GlcNAc(b1-2)Man(a1-6)]Man(b1-4)GlcNAc(b1-4)GlcNAc
How it was run: as §1

[13] = molecular target: Gal(b1-3)GlcNAc(a1-6)Gal(b1-4)GlcNAc
How it was run: as §1

[14] = molecular target: Gal(b1-3)GlcNAc(b1-3)Gal(b1-4)GlcNAc(b1-2)[Gal(b1-3)GlcNAc(b1-3)Gal(b1-4)GlcNAc(b1-6)]Man(a1-6)[Gal(b1-3)GlcNAc(b1-3)Gal(b1-4)GlcNAc(b1-2)Man(a1-3)]Man(b1-4)GlcNAc(b1-4)[Fuc(a1-6)]GlcNAc
How it was run: as §1

[15] = molecular target: Gal(b1-3)GlcNAc(b1-3)Gal(b1-4)GlcNAc(b1-3)Gal(b1-4)GlcNAc(b1-2)[Gal(b1-3)GlcNAc(b1-3)Gal(b1-4)GlcNAc(b1-3)Gal(b1-4)GlcNAc(b1-6)]Man(a1-6)[Gal(b1-3)GlcNAc(b1-3)Gal(b1-4)GlcNAc(b1-3)Gal(b1-4)GlcNAc(b1-2)Man(a1-3)]Man(b1-4)GlcNAc(b1-4)[Fuc(a1-6)]GlcNAc
How it was run: as §1

[16] = molecular target: Gal(b1-3)GlcNAc(b1-6)GalNAc
How it was run: as §1

[17] = molecular target: Gal(b1-3)[GlcNAc(b1-6)]GalNAc
How it was run: as §1

[18] = molecular target: Gal(b1-3)[Neu5Ac(a2-6)]GalNAc
How it was run: as §1

[19] = molecular target: Gal(b1-3)[Neu5Ac(b2-6)]GalNAc
How it was run: as §1

[20] = molecular target: Gal(b1-4)GlcNAc(b1-2)[Gal(b1-4)GlcNAc(b1-4)]Man(a1-3)[Gal(b1-4)GlcNAc(b1-2)[Gal(b1-4)GlcNAc(b1-6)]Man(a1-6)]Man(b1-4)GlcNAc(b1-4)GlcNAc
How it was run: as §1

[21] = molecular target: Gal(b1-4)GlcNAc(b1-2)[Gal(b1-4)GlcNAc(b1-4)]Man(a1-3)[GlcNAc(b1-4)][Gal(b1-4)GlcNAc(b1-2)Man(a1-6)]Man(b1-4)GlcNAc(b1-4)GlcNAc
How it was run: as §1

[22] = molecular target: Gal(b1-4)GlcNAc(b1-3)Gal(b1-4)GlcNAc(b1-2)Man(a1-3)[Gal(b1-4)GlcNAc(b1-3)Gal(b1-4)GlcNAc(b1-2)Man(a1-6)]Man(b1-4)GlcNAc(b1-4)GlcNAc
How it was run: as §1

[23] = molecular target: Gal(b1-4)GlcNAc(b1-3)Gal(b1-4)GlcNAc(b1-2)Man(a1-3)[Gal(b1-4)GlcNAc(b1-3)Gal(b1-4)GlcNAc(b1-2)Man(a1-6)]Man(b1-4)GlcNAc(b1-4)[Fuc(a1-6)]GlcNAc
How it was run: as §1

[24] = molecular target: Gal(b1-4)GlcNAc(b1-3)Gal(b1-4)GlcNAc(b1-2)[Gal(b1-4)GlcNAc(b1-3)Gal(b1-4)GlcNAc(b1-6)]Man(a1-6)[Gal(b1-4)GlcNAc(b1-3)Gal(b1-4)GlcNAc(b1-2)Man(a1-3)]Man(b1-4)GlcNAc(b1-4)[Fuc(a1-6)]GlcNAc
How it was run: as §1

[25] = molecular target: Gal(b1-4)GlcNAc(b1-3)Gal(b1-4)GlcNAc(b1-3)GalNAc
How it was run: as §1

[26] = molecular target: Gal(b1-4)GlcNAc(b1-6)[Gal(b1-3)]GalNAc
How it was run: as §1

B1: GST-Gap1 (Streptococcus parasanguinis), A1C3L5 (protein)
chain: MFYFVPSWYNGQRQWYYDTPWWFRVKNRMTFDDSVNQVKMFLQGQEEIGLMILNYQPQLRYFLHKQNIFGIYYWSFFDDIQNITRSYTKIIHLKDLNWPEGCEFLYSPFAVVVRLKGEIFAIVNYAEDGNLHSVSFQKNGKVTKDYIFDDRGFLSSILYYDIDERPLYQDYLNINGVWQVREFLKKENDPTPILMINDFSDQTFSKKYYNGWEELIKERLAIFQNNHVENEDVFVLASDTQHNQLVSSIFKEHRKIYSFFGNRFNLENLGQDRISINDATFLVVDTEKNEELLRKTCENLVFKSIPIVRLSPFDSRLRLGHSQTVKEQIIYFHIDNIELDELYSVIAIILELMTLHLDIELRIVTFRQDFQLDLLKTWIIDFIKTNHFEDLLFKQISEGENEIEDEGEIELSRIAMECFTNENQIIKCLDTARLVIDLGIEPDLYTQIASISAGIPQINRVSSDYVIHQKNGLVISDISKLSSAIEFYFDGLFNWNEALIYAVRKMSDYTSGKILKQWKGMLKKK
Question: B1 was tested. Which “glycan array binding signal (z-score)” value [1] did it give?
Answer: -0.291

Question: And the “glycan array binding signal (z-score)” value [2]?
Answer: 0.111

Question: What about the “glycan array binding signal (z-score)” value [3] of the same binder?
Answer: 0.383

Question: What about the “glycan array binding signal (z-score)” value [4] of the same binder?
Answer: -0.608

Question: And the “glycan array binding signal (z-score)” value [5]?
Answer: 1.32

Question: And the “glycan array binding signal (z-score)” value [6]?
Answer: -0.647

Question: What about the “glycan array binding signal (z-score)” value [7] of the same binder?
Answer: -0.485

Question: And the “glycan array binding signal (z-score)” value [8]?
Answer: 0.152

Question: What about the “glycan array binding signal (z-score)” value [9] of the same binder?
Answer: 0.024

Question: And the “glycan array binding signal (z-score)” value [10]?
Answer: 0.035

Question: What about the “glycan array binding signal (z-score)” value [11] of the same binder?
Answer: 0.416

Question: And the “glycan array binding signal (z-score)” value [12]?
Answer: 13.5

Question: What about the “glycan array binding signal (z-score)” value [13] of the same binder?
Answer: -0.654

Question: And the “glycan array binding signal (z-score)” value [14]?
Answer: 2.25

Question: What about the “glycan array binding signal (z-score)” value [15] of the same binder?
Answer: 3.43

Question: And the “glycan array binding signal (z-score)” value [16]?
Answer: 0.494

Question: What about the “glycan array binding signal (z-score)” value [17] of the same binder?
Answer: -0.334

Question: What about the “glycan array binding signal (z-score)” value [18] of the same binder?
Answer: 0.3

Question: And the “glycan array binding signal (z-score)” value [19]?
Answer: -0.046

Question: What about the “glycan array binding signal (z-score)” value [20] of the same binder?
Answer: -0.809

Question: What about the “glycan array binding signal (z-score)” value [21] of the same binder?
Answer: 0.833

Question: What about the “glycan array binding signal (z-score)” value [22] of the same binder?
Answer: 4.81

Question: What about the “glycan array binding signal (z-score)” value [23] of the same binder?
Answer: 1.2

Question: And the “glycan array binding signal (z-score)” value [24]?
Answer: 2.87

Question: And the “glycan array binding signal (z-score)” value [25]?
Answer: 2.15

Question: What about the “glycan array binding signal (z-score)” value [26] of the same binder?
Answer: 0.095
